This is an account of results in PubChem BioAssay (NCATS).

SMILES strings stand for the structures. Inconclusive results are not listed. Entries that show only a call come without a potency. The source made the active and inactive calls. Unless noted, calls come from the whole dose curve; as a rule, active = well fitted cell-killing curve with a large enough effect; inconclusive = small, poorly fitted or top-dose-only effect; inactive = flat fitted curve, though single readings scatter.

The target in the first test is Mitogen-activated protein kinase 10 (Mus musculus) (UniProt Q61831). Briefly: JNK3 AlphaScreen Assay (AID 530; active = well fitted curve in either direction with a large enough effect, not every such curve was filed as active;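 note: kinase came from lysate of stimulated human HepG2 cells; signal reports phosphorylation of biotinylated GST-cJun 1-79 at Ser73 with 10 µM ATP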). Conditions: JNK3 lysate, c-Jun phosphorylation; series mostly up to 57.1 µM. In short, it runs like this:
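JNK3 came from HepG2 lysates pre-activated with IL-1beta and TNF-alpha and phosphorylated biotinylated GST-cJun (1-79) at 10 uM ATP, pH 7.6, room temperature. Compounds were titrated. AlphaScreen signal used anti-phospho-cJun (Ser73) antibody.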
A general note: Bead proximity is the source of the signal in Alpha formats.
For the molecule `Oc1cccc(Cl)c1Cl`, the Potency entry was “inactive”.
Same read-out and setting: then `CCC/C=N/O`, with “inactive”.
On the same count and under the same terms, then `Nc1cccc2ccccc12`, with “inactive”.
On the same count and under the same terms, then `Cc1cnc[nH]1`, with “inactive”; and `CN(C)N=O`, with “inactive”; and `COc1c(C(C)(C)C)cc([N+](=O)[O-])c(C)c1[N+](=O)[O-]`, with “inactive”.
`C=C(Cl)CCl`: the Potency result is “inactive”.
Still for that read-out and setting: then `ClCCOCOCCCl`, with “inactive”.
Same read-out and setting: the value for `CC12CC1(C)C(=O)N(c1cc(Cl)cc(Cl)c1)C2=O` (stereo not drawn) was “inactive”.
Same read-out and setting: the value for `CC(C)(Cl)[N+](=O)[O-]` was “inactive”.
As to `Cl/C=C/Cl`, the Potency entry is “inactive”.
The same measure, in the same setting: then `CCCCOCC1CO1` (stereo not drawn), with “inactive”; and `O=C(O)c1cccc(Cl)c1`, with “inactive”.
On the same count and under the same terms, the value for `C1CC2OC2CC1C1CO1` (stereo not drawn) was “inactive”; that for `Brc1cccc(-c2ccccc2)c1` was “inactive”.
`Oc1c(Cl)cccc1Cl`: the Potency entry is “inactive”.
The same measure, in the same setting: then `ClCCOCCCl`, with “inactive”.
Same read-out and setting: the value for `CCNCC` was “inactive”.
On the same count and under the same terms, then `CC(C)C#N`, with “inactive”; and `Cl/C=C\Cl`, with “inactive”.
In the case of `c1ccc2c(c1)CCNC2`, the Potency result is “inactive”.
On the same count and under the same terms, the value for `CCBr` was “inactive”; that for `O=[N+]([O-])c1ccc(Cl)c(Cl)c1Cl` was “inactive”; that for `N#CCCC#N` was “inactive”.
The same measure, in the same setting: then `Cc1ccccc1[N+](=O)[O-]`, with “inactive”; and `OCCBr`, with “inactive”; and `C=CC(=O)OCCN(C)C`, with “inactive”.
In the case of `CC(C)(C)C(O)(CCc1ccc(Cl)cc1)Cn1cncn1` (stereo not drawn), the Potency result was “inactive”.
Take `N#CCCCCC#N`: the Potency entry is “inactive”.
Still for that read-out and setting: the value for `CN=C=O` was “inactive”; that for `c1ccc(C2CO2)cc1` (stereo not drawn) was “inactive”.
Same read-out and setting: then `CCCCCC[N+](=O)[O-]`, with “inactive”.
Take `OCC(Cl)CCl` (stereo not drawn): the Potency entry is “inactive”.
The same measure, in the same setting: the value for `COc1ccc(C=O)cc1` was “inactive”; that for `Nc1ccc(Cl)c(Cl)c1` was “inactive”; that for `CC(=O)[O-].CC(=O)[O-].CC(=O)[O-].[Cr+3]` was “inactive”.
On the same count and under the same terms, the value for `CC(=O)CCC(C)=O` was “inactive”.
Same read-out and setting: the value for `C=CC(=O)OCC(CC)CCCC` (stereo not drawn) was “inactive”; that for `CC(C#N)CCC#N` (stereo not drawn) was “inactive”.

Tested on in the next test: not listed separately
Briefly: Cell Viability - N2a (AID 540).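 Note: cells exposed to compound for 40 h at 37 °C; nearly all actives have a fitted effect of over 45% in size.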 Conditions: N2a mouse neuroblastoma cell viability; activity change, negative = cytotoxicity: at 92.2 µM (top of the series). In short, it runs like this: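 First, 1500 N2a cells per well incubate 5 hr at 37 °C; next, compounds are added and incubated 40 hr at 37 °C; finally CellTiter-Glo is added and luminescence read after 20 min, with AC50 derived by Hill modeling.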
Regarding `Oc1cccc(Cl)c1Cl`, the Potency entry is “inactive”.
On the same count and under the same terms, the value for `CCC/C=N/O` was “inactive”; that for `Nc1cccc2ccccc12` was “inactive”.
Still for that read-out and setting: then `Cc1cnc[nH]1`, with “inactive”.
On the same count and under the same terms, the value for `CN(C)N=O` was “inactive”; that for `COc1c(C(C)(C)C)cc([N+](=O)[O-])c(C)c1[N+](=O)[O-]` was “inactive”.
In the case of `C=C(Cl)CCl`, the Potency entry was “inactive”.
On the same count and under the same terms, the value for `ClCCOCOCCCl` was “inactive”.
Turning to `CC12CC1(C)C(=O)N(c1cc(Cl)cc(Cl)c1)C2=O` (stereo not drawn), the Potency result is “inactive”.
Same read-out and setting: the value for `CC(C)(Cl)[N+](=O)[O-]` was “inactive”; that for `Cl/C=C/Cl` was “inactive”.
`CCCCOCC1CO1` (stereo not drawn): the Potency entry is “inactive”.
Still for that read-out and setting: then `O=C(O)c1cccc(Cl)c1`, with “inactive”.
The same measure, in the same setting: the value for `C1CC2OC2CC1C1CO1` (stereo not drawn) was “inactive”; that for `Brc1cccc(-c2ccccc2)c1` was “inactive”; that for `Oc1c(Cl)cccc1Cl` was “inactive”.
`ClCCOCCCl`: the Potency result was “inactive”.
As to `CCNCC`, the Potency result is “inactive”.
The same measure, in the same setting: then `CC(C)C#N`, with “inactive”; and `Cl/C=C\Cl`, with “inactive”; and `c1ccc2c(c1)CCNC2`, with “inactive”.
With `CCBr`, the Potency entry was “inactive”.
Still for that read-out and setting: the value for `O=[N+]([O-])c1ccc(Cl)c(Cl)c1Cl` was “inactive”; that for `N#CCCC#N` was “inactive”.
In the case of `Cc1ccccc1[N+](=O)[O-]`, the Potency result is “inactive”.
The same measure, in the same setting: then `OCCBr`, with “inactive”; and `C=CC(=O)OCCN(C)C`, with “inactive”.
The same measure, in the same setting: then `CC(C)(C)C(O)(CCc1ccc(Cl)cc1)Cn1cncn1` (stereo not drawn), with “inactive”; and `N#CCCCCC#N`, with “inactive”; and `CN=C=O`, with “inactive”.
The same measure, in the same setting: the value for `c1ccc(C2CO2)cc1` (stereo not drawn) was “inactive”; that for `CCCCCC[N+](=O)[O-]` was “inactive”.
For `OCC(Cl)CCl` (stereo not drawn), the Potency entry was “inactive”.
Still for that read-out and setting: the value for `COc1ccc(C=O)cc1` was “inactive”.
On the same count and under the same terms, the value for `Nc1ccc(Cl)c(Cl)c1` was “inactive”; that for `CC(=O)[O-].CC(=O)[O-].CC(=O)[O-].[Cr+3]` was “inactive”.
Still for that read-out and setting: the value for `CC(=O)CCC(C)=O` was “inactive”.
On to `C=CC(=O)OCC(CC)CCCC` (stereo not drawn), for which the Potency entry was “inactive”.
With `CC(C#N)CCC#N` (stereo not drawn), the Potency entry is “inactive”.
